pS6 MEF inh: inhibitors of mTORC1 signaling in Tsc2-/- p53-/- MEF cells | Tsc2-/- p53-/- MEF, phospho-rpS6 immunofluorescence/PI, 24 h | Potency, µM (highest dose often 38.3 µM), for the others: at the highest dose activity change, negative = inhibition, actives largely listed as inhibitors | 0.78% of 44,000 active;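 note: plate controls were DMSO for no effect and rapamycin for full effect; nearly all actives have a fitted effect of over 50% in size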
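Immunofluorescence of rpS6 phosphorylation in Tsc2-/-, p53-/- MEFs after 24 h compound exposure, normalized to propidium iodide signal. Activity is expressed as % positive cells, thresholded with 7.5 nM rapamycin.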
GALC G270D up: galactocerebrosidase G270D activity enhancement, cell-based; P54803; 145M-Twi-hGALC-G270D cells (Twitcher mouse brain line with human GALC G270D), HMU-beta-Gal fluorescence, 48 h; Potency, µM (highest dose often 57.5 µM), usual class: activators; 0.1% of 45,000 active; AID 1159614; note: 0% is about no effect; nearly all actives have a fitted effect of over 65% in size
Target sequence (P54803 whole entry G286D): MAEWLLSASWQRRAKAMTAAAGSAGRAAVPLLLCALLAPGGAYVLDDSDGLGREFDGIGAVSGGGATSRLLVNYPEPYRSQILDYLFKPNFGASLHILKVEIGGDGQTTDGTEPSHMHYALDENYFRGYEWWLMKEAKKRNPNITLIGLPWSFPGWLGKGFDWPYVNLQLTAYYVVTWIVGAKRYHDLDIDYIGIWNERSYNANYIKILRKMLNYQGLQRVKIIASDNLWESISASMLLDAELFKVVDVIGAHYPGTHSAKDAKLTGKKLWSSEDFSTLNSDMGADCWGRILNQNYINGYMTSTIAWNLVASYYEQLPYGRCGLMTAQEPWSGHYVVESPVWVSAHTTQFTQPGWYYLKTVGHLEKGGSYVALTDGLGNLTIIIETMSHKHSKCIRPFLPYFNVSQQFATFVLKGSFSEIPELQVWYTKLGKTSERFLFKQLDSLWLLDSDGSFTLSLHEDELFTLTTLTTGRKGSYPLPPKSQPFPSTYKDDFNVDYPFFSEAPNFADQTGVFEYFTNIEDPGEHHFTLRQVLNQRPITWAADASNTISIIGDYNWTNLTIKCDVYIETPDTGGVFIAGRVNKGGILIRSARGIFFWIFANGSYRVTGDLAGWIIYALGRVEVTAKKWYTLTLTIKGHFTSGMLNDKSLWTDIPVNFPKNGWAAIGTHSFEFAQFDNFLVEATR
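Brain-derived Twitcher mouse 145M-Twi cells stably expressing human GALC-G270D or wild-type GALC, treated live, then residual GALC activity read by fluorescence of HMU-b-Gal substrate (0.1 mM final) in citrate-phosphate buffer pH 5.2 with sodium taurocholate. Signal increase indicates enhancement.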
S16 viability: toxic to S16 Pmp22-F2sN Schwann cells; S16 Pmp22-F2sN Schwann cells viability, CellTiter-Glo, 24 h; Potency, µM (highest dose often 57.5 µM), for the others: at the top dose activity change, negative = cytotoxicity, usual class: cytotoxic; 0.48% of 43,000 active; note: % is set by controls: 0 for no effect and ±100 for the full control effect; nearly all actives have a fitted effect of over 65% in size
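S16 Schwann cells carrying the Pmp22-F2sN reporter, seeded in 1536-well format, were exposed to library compounds for 24 h at 37C. Viability was read as CellTiter-Glo luminescence after 15 min at room temperature.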
PMP22 txn: PMP22 gene transcription modulation | S16 Pmp22-F2sN Schwann cells (luciferase reporters placed in the Pmp22 gene), FLuc/NLuc coincidence luminescence, 24 h | Potency, µM (top dose mostly 57.5 µM), for inactives: top-dose activity change, negative = inhibition, usual class: inhibitors | 2% of 43,000 active | AID 1508649; active = clear falling dose curves in both reporters; inconclusive = both reporters move, but less clearly or upward; inactive = either reporter flat; the % is the NLuc reporter signal; note: % is set by controls: 0 for no effect and ±100 for the full control effect
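S16(c9) Schwann cells with FLuc/NLuc coincidence reporter in the Pmp22 3' UTR; compounds pin-transferred, 24 h at 37C. Dual-luciferase read: FLuc first, then NLuc after Stop&Glo, each 10 min at room temperature.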
* marks the source's active call; other numbers are inactive results; i = inactive; u = inconclusive; x = not tested or not shown. An excerpt weighted towards active compounds, which were near 2.8% of everything screened. Unless noted, calls come from the whole dose curve; as a rule, active = well fitted curve in the direction sought with a large enough effect; inconclusive = small, poorly fitted or top-dose-only effect, or another doubt; inactive = no such curve, though single readings can be large; an effect the other way counts as inactive or inconclusive. Potency is the fitted concentration of half-maximal effect.

SMILES	pS6 MEF inh	GALC G270D up	S16 viability	PMP22 txn
CCS(=O)(=O)N1CC(=O)N(c2cc(C)cc(C)c2)C(C)(C(=O)NC2CCCCC2)C1 (stereo not given)	0.3%	i	6.3%	-2.0%
O=S(=O)(c1ccccc1)n1nc(-c2ccc(Cl)cc2)nc1NCc1ccccc1	14.7µM*	i	u	u
COC(=O)C(Cc1c[nH]c2ccccc12)NC(=O)COc1ccc(Cl)cc1Cl (stereo not given)	4.0%	i	-1.6%	-0.5%
O=C(NN1CCCC1)NS(=O)(=O)c1ccc(Cl)cc1	x	i	x	x
C=Cc1ccc(Cn2c(C(=O)O)c(CNCc3cccs3)c3ccc(C)cc32)cc1	-23.7%	i	u	-3.7%
CCCCn1c2ccc(F)cc2c2nnc(SCCN(CC)CC)nc21	u	i	-7.3%	15.2µM*
OC[C@H]1O[C@H](O[C@]2(CCl)O[C@H](CCl)[C@@H](O)[C@@H]2O)[C@H](O)[C@@H](O)[C@H]1Cl	x	i	x	x
CCCC(=O)OC1=CN(Cc2ccccc2)S(=O)(=O)c2ccccc21	16.5µM*	i	2.6%	-10.9%
Cc1ccsc1CCN1C(=O)N(c2ccccc2)C(=O)C1CC(=O)Nc1ccc(Cl)cc1 (stereo not given)	-5.3%	i	31.6µM*	u
COc1ccccc1NC(=O)c1c(NCc2ccc(C)o2)sc2c1CCCCC2	u	i	4.8%	14.1µM*
Cc1ccc2sc(N3CCN(C(=O)CCS(=O)(=O)c4ccc(F)cc4)CC3)nc2c1C	-7.1%	i	u	u
CCCCN(C)C(=O)CSc1c2c(nc3ccc(Cl)cc13)CCCC2	18.5µM*	i	-3.2%	u
COc1ccc(CNC(=O)Cn2c(=O)n3nc(-c4cccc(F)c4)nc3c3ccccc32)cc1OC	1.7%	i	-3.1%	-20.2%
O=C(c1ccc2c(c1)N(Cc1cccc(Cl)c1)C(=O)c1ccccc1S2(=O)=O)N1CCN(c2cccc(C(F)(F)F)c2)CC1	-0.1%	i	-0.7%	-88.8%
CS(=O)(=O)c1ncc(Cl)c(C(=O)N2CCN(c3cccc(Cl)c3)CC2)n1	0.465µM*	i	3.16µM*	u
O=C(c1ccc2c(c1)N(Cc1cccc(Cl)c1)C(=O)c1ccccc1S2=O)N1CCN(c2cccc(C(F)(F)F)c2)CC1 (stereo not given)	-1.5%	i	u	10.8µM*
CCOCCOC(=O)/C=C/c1ccc(OC)cc1	x	i	x	x
COc1ccc(-c2nc3ccccc3o2)cc1NC(=O)c1ccc(OCC(C)C)cc1	-0.9%	i	6.8%	u
CCCOc1ccc2c(c1)CC[C@@H]1[C@@H]2CC[C@]2(C)C(OC)CC[C@@H]12 (stereo not given in full)	x	i	x	x
CCc1c(C)sc2c1CCN(Cc1ccccc1)C2c1ccccc1 (stereo not given)	4.4%	i	u	5.75µM*
CN1N=C(C(N)=O)CCC1=O	x	i	x	x
Cc1ccc(CN2C(=O)C(O)(CC(=O)c3ccc(C)cc3)c3ccccc32)cc1 (stereo not given)	9.27µM*	i	u	7.61µM*
CCCCC/C(C=O)=C\c1ccccc1	x	i	x	x
COc1ccc(Cn2c(C(=O)O)c(CNCc3ccc(SC)cc3)c3ccc(OC)cc32)cc1	16.5µM*	i	u	u
Cc1c(Cl)cccc1NC(=O)Cn1cc(C(=O)C2CCCCC2)c2ccccc21	-22.8%	i	u	10µM*
SMILES	pS6 MEF inh	GALC G270D up	S16 viability	PMP22 txn
COC(=O)c1c(NC(=O)c2ccc(S(=O)(=O)N3CCCCC3)cc2)sc2c1CCN(C)C2	4.14µM*	i	u	u
CN(C)c1ccc(C(=O)Nc2sc(Nc3ccccc3)nc2C(N)=O)cc1	4.65µM*	i	-1.1%	-16.9%
COc1ccccc1/C=C/c1nc(C#N)c(N2CCN(C)CC2)o1	-4.9%	28.2µM*	6.2%	5.4%
COc1ccc(Cl)cc1NC(=O)c1sc2nc(-c3ccc(OC)c(OC)c3)ccc2c1N	-2.9%	11.2µM*	-1.1%	-14.0%
Cc1ccc2c(c1)c(=O)c1ccccc1n2CCCC(=O)Nc1ccc(C)c(C)c1	10.6%	39.8µM*	-3.8%	u
CCOc1ccc(CCNCc2c(C(=O)O)n(Cc3ccc(C)cc3)c3cc(OC)ccc23)cc1	11.7µM*	i	0.1%	u
C#CCSc1nc(-c2ccccc2)cc(-c2ccccc2)c1C#N	-17.1%	i	4.2%	u
COC(=O)c1ccc(Nc2nnc(-c3ccc(C)c(S(=O)(=O)N4CCN(C)CC4)c3)c3ccccc23)cc1	20.7µM*	i	u	-44.4%
COc1cc(C(=O)N(CCCN(C)C)c2nc3c(OC)cccc3s2)cc(OC)c1OC	18.5µM*	i	-1.4%	u
COc1cc(C(=O)n2nc(C)c(Sc3ccc(Cl)cc3)c2C)cc(OC)c1OC	10.4µM*	i	13.4%	-4.3%
CCCCc1ccc(Nc2cc(C)nc(-n3nc(C)cc3C)n2)cc1	1.7%	i	u	15µM*
COc1cc(NC(=O)CSc2ccc(-c3ccccn3)nn2)cc(OC)c1	13.1µM*	i	-27.5%	u
COc1ccc(Cn2c(C(=O)O)c(CNCCc3cc(OC)ccc3OC)c3ccc(C)cc32)cc1	-6.1%	i	u	u
CCOc1ccccc1NS(=O)(=O)c1ccc(-c2cnc(C3CC3)o2)cc1	u	i	-17.5%	u
COc1ccc(C)cc1NC(=O)C(Cc1ccccc1)NS(=O)(=O)c1cccs1 (stereo not given)	-0.1%	i	3.2%	u
COc1ccc(C)cc1NC(=O)CCNS(=O)(=O)c1cccc2nonc12	20.7µM*	i	12.0%	-1.1%
CCCCc1oc2ccc(NS(C)(=O)=O)cc2c1C(=O)c1ccc(OCCCN(CCCC)CCCC)cc1	x	i	x	x
CC1=C(C(=O)O)N2C(=O)[C@@H](NC(=O)[C@H](N)C3=CCC=CC3)[C@H]2SC1	x	i	x	x
CSc1ccc(/C=C/c2nc3ccccc3n2S(=O)(=O)c2cccc(Cl)c2)cc1	1.1%	i	u	u
O=S(=O)(c1cccc(Cl)c1)n1c(/C=C/c2ccccc2Cl)nc2ccccc21	-10.6%	i	12.6µM*	u
O=C(OCC1(COC(=O)c2cccnc2)CCCC(COC(=O)c2cccnc2)(COC(=O)c2cccnc2)C1O)c1cccnc1	x	i	x	x
Cc1nn(C(C)C(=O)NC2CCC(C)CC2)c(=O)c2c1sc1ccccc12 (stereo not given)	2.07µM*	i	6.9%	u
Cc1cc(C)cc(NC(=O)c2cccc3c2C(=O)N(C2CCCCC2)C3)c1	-5.8%	i	17.3%	0.7%

Screens from PubChem BioAssay.
